Screening results deposited in PubChem by National Center for Advancing Translational Sciences (NCATS).
KDM5B inh = Primary screen for KDM5B Histone Demethylases FDH-coupled qHTS; KDM5B demethylase, FDH-coupled NADH fluorescence (FDH is formaldehyde dehydrogenase); Lysine-specific demethylase 5B (Homo sapiens), Q9UGL1; actives 2.6% (n = 220,000); Potency, µM (series often up to 57.7 µM), actives largely listed as inhibitors; AID 1347165, 2019; active = well fitted inhibition curve with a large enough effect; also: 0% is about no effect; nearly all actives have a fitted effect of over 70% in size
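Compound dilutions met 200 nM (final) KDM5BΔAP for 10 min at room temperature before substrate addition. The substrate mix held 12.5 µM H3K4me3 with cofactors 25 µM α-ketoglutarate and 50 µM Fe²⁺. NADH signal gain over 30 min defined activity.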
* = called active by the depositor; i = inactive. The full list was thinned out, with hits kept by preference. Potency is read from the fitted curve at half-maximal effect.

SMILES	KDM5B inh
Cc1cc(C)c(S(=O)(=O)N2CCCC2c2cc(C(C)C)no2)cc1C (centres undefined)	i
O/N=C/c1ccc(OCc2ccccc2)c(OCc2ccccc2)c1	i
COc1ccccc1N1CCCc2ncc(C(=O)N3CCCC[C@@H]3Cc3ccccc3)cc21	25µM*
O=C(c1cccnc1)N1C[C@@H]2OCC(=O)N(Cc3ccccn3)[C@@H]2C1	i
CCCCC(CC)C(=O)Nc1cccc2ccccc12 (centres undefined)	i
Cc1noc(C)c1-c1cc2c(cc(C)n2C)c(-c2cccnc2)n1	35µM*
NC(=O)Cn1ccc2cc(OCC3CCN(c4cc(NC5CC5)ncn4)CC3)cnc21	40µM*
Cc1cccc(N2CCN(C(=O)c3nn(Cc4ccccc4)c(=O)c4ccccc34)CC2)c1C	i
S=C(Nc1cccc2ccccc12)N[C@H]1CO[C@H]2[C@@H]1OC[C@H]2OCc1ccccc1	35µM*
COc1ccc(CNC(=O)c2c(C)noc2-c2ccc(OC(F)(F)F)cc2)cc1	i
O=C(NCC1CN(C(=O)c2cccc(O)c2)CC12CN(c1ccccc1)C2)Nc1ccccc1 (centres undefined)	i
Cc1cc(Cl)ccc1S(=O)(=O)NCCCC(=O)O	i
COc1ccc(-c2nc(C3CC3)nc3c2CCN(C(=O)c2ccccc2F)CC3)cc1	i
O=C(O)/C(=C\c1cccnc1)NC(=O)c1ccccc1	i
CCn1ncc(CN2C[C@@H](CO)[C@H](c3ccncc3)C2)c1C	i
CCN(CC)c1cc(CCC(=O)NCCN(C)C2CCCCC2)ccn1	28µM*
Cc1cc(C)c(CNC(=O)c2cc(Nc3ccccc3)cc3ncn(C)c23)c(=O)[nH]1	i
O=S(=O)(Cc1ccccc1)NCc1cccc(CNS(=O)(=O)Cc2ccccc2)c1	i
CC(=O)c1cccc(NC(=O)O[C@@H]2CO[C@H]3[C@@H]2OC[C@@H]3Nc2nccc(C3CCCC3)n2)c1	i
COC[C@H]1CCCN1Cc1cn(-c2ccccc2)nc1-c1ccc(OC)cc1F	i
COc1ccc(CCC(=O)N2CCC3(CC2)NC(=O)N(c2cccc(Cl)c2)N3)cc1	i
CCOc1ccc(-c2cc(C(=O)O)c3ccccc3n2)cc1OCC	i
O=C(CCc1c[nH]c2ccccc12)NCc1cccc(Cl)c1	i
O=C(/C=C/Nc1ccccc1F)C(F)(F)F	i
COc1cc(OC)cc(OC(C)C(=O)Nc2cc(Cl)ccc2C)c1 (centres undefined)	i
SMILES	KDM5B inh
Clc1ccc(CSc2nc3ncccc3[nH]2)cc1	i
COc1ccc(S(=O)(=O)NCCc2nnc3ccc(SCc4ccccc4Cl)nn23)cc1	i
COCCN1CCCC2(CCN(C(=O)c3oc4cc(C)ccc4c3C)C2)C1=O (centres undefined)	i
NCCC(=O)N1CCC(n2nccc2NC(=O)Nc2cccc(F)c2)CC1	11µM*
CCOc1ccccc1NC(=O)Nc1nnc(N2CCCCCC2)s1	i
Cc1ccc(NC(=O)C(=O)NCCN2CCN(S(=O)(=O)c3ccc(F)cc3)CC2)cc1C	i
Cc1nccn1CCN(C)c1ccc(-c2nc(COc3ccccc3)no2)cn1	22µM*
O=C(Nc1ccc2oc(-c3ccccc3)cc(=O)c2c1)c1ccco1	i
CC(C)CN1C(=O)c2cccn2CC1CNC(=O)c1cccs1 (centres undefined)	i
Cc1cc(C)n2nc(C(=O)N3CCCC4(CNC(=O)O4)C3)cc2n1 (centres undefined)	25µM*
O=C1CC2(CCN(S(=O)(=O)c3ccccc3)CC2)Oc2cc(Cl)ccc21	i
O=C(Nc1nc2ccc(F)cc2s1)c1cc(=O)c2ccccc2o1	i
Cc1nn2c(c1-c1ccccc1-c1ccccc1)N(CCC(C)C)CCC2	6.3µM*
CN1CCN(C(=O)CCNc2nc(Cl)nc3nc[nH]c23)CC1	i
CCOc1ccccc1NC(=O)Cn1c(=O)c(-c2noc(C)n2)c2n(c1=O)CCCCC2	i
COc1ccccc1-c1nc(C(=O)NCc2ccc3c(c2)OCO3)n2ccccc12	25µM*
CN(C(=O)c1ccc2c(c1)NC(C)(COc1cccnc1)CO2)c1ccccc1 (centres undefined)	i
COC(=O)/C=C(/SCc1ccccc1)c1ccccc1	i
Cc1onc(-c2ccc(F)cc2F)c1C(=O)NCc1cccs1	i
COc1cc2cc(C(=O)N[C@@H](C)C(=O)Nc3ncc(C)s3)n(C)c2c(OC)c1OC	i
CCCCS(=O)(=O)N1CCCC2(C1)Nc1cccnc1NC2=NCc1ccccc1 (centres undefined)	28µM*
O=[N+]([O-])c1ccccc1/C=C/C=N/Nc1nc(Cl)c(Cl)cc1Cl	i
CCn1c(N2CCN(Cc3ccccc3F)CC2)nc2c1c(=O)[nH]c(=O)n2C	i
Cc1ccccc1CNC(=O)c1cc2c(s1)CCCC2	i
Cc1cc(C(=O)NCc2ccc(F)cc2)c2c(C3CCCN3)noc2n1 (centres undefined)	i
SMILES	KDM5B inh
Cc1cc(C(=O)OCC(=O)c2ccc(OC(=O)c3ccccc3)cc2)c2ccccc2n1	i
O=C(c1ccc(Cl)cc1)N1CC2(CCCN2CC2CCCCC2)Cc2ccccc21 (centres undefined)	56µM*
Cc1ccc(NC(=S)NCCCO)cc1	i
CCc1nc2c(=O)n(CC(=O)NCc3ccco3)nc(C)c2s1	i
Cc1csc(SCC(=O)Nc2ccc(C(N)=O)cc2)n1	i
Cc1noc(C)c1[S+](=O)([O-])N1CCC2(C1)N=C(c1cccnc1)C(=O)N2 (centres undefined)	i
N#Cc1cccc(CN2CC(COc3ccccc3)C3(C2)CN(c2ccccc2)C3)c1 (centres undefined)	40µM*
